The source made the active and inactive calls. Unless noted, the rule behind the calls is not given here.

Experimental findings from PubChem BioAssay are described below.

Experiment [1] in a line: compounds binding Alexa647 anti-His antibody – biochemical, small-molecule microarray, 635 nm fluorescence, artefact control for SMM control protein annotation, primary screen (AID 1128).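 Note: score merges feature fluorescence with signal-to-noise for each printed compound spot.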 The conditions noted are these: higher = more signal.
Experiment [2] has as its system Human papillomavirus type 1a E7 protein (residues 1-88). Kind of experiment: HPV1a E7 small-molecule binders, primary screen, biochemical, small-molecule microarray, residues 1-88, 635 nm (AID 1129). The conditions noted are these: small-molecule microarray binding, fluorescence 635 nm; higher = more signal.
Experiment [3] concerns the target Focal adhesion kinase 1 (Homo sapiens) (UniProt Q05397). Kind of experiment: PTK2 protein binding on printed compound slides – biochemical, small-molecule microarray, 635/667 nm fluorescence, BSA, DTT, primary screen (AID 1130).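 Note: composite of spot emission at 667 nm and signal to noise over triplicate slides.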 The conditions noted are these: 635 nm fluorescence, higher = more signal.
In experiment [4] the test system is Fibrinogen (Alexa647-labelled). Kind of experiment: Alexa647-fibrinogen binding to printed small molecules – biochemical, small-molecule microarray, 635/667 nm fluorescence, artefact control for SMM control-protein annotation, profiling panel (AID 1131).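 Note: z-score merges 667 nm fluorescence with per-spot signal-to-noise over triplicate slides.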 The conditions noted are these: fibrinogen-A647 binding fluorescence, higher = more signal.
Experiment [5] deals with Follistatin (Homo sapiens) (UniProt P19883). Nature of the experiment: FST protein binding to printed compounds – biochemical, small-molecule microarray, 635/667 nm fluorescence, primary screen (AID 1132). The conditions noted are these: 635 nm fluorescence, higher = more signal.
In experiment [6] the target is Fibroblast growth factor 2 (Homo sapiens) (UniProt P09038). Nature of the experiment: basic fibroblast growth factor binding to printed compounds – biochemical, small-molecule microarray, 635/667 nm fluorescence, primary screen (AID 1133). The conditions noted are these: FGF2, fluorescence 635/667, higher = more signal.
Experiment [7] is described as follows: JC-1 mitochondrial potential readout, lung cancer cells – cell-based, A549, JC-1 fluorescence, basal, 24 h, 100 nL, profiling panel (AID 1138).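 Note: A549 lung adenocarcinoma cells under basal conditions with no added stimulus; test concentration not given here.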 The conditions noted are these: higher = more signal.
A further experiment has as its system Lefty1. Nature of the experiment: Lefty1 protein binding to printed compounds – biochemical, small-molecule microarray, 635/667 nm fluorescence, primary screen (AID 1139). To be noted: fluorescence 635/667, higher = more signal.
Experiment [8] deals with wheat germ agglutinin (Triticum aestivum), Alexa647-labelled. Nature of the experiment: Alexa647-WGA lectin binding to printed small molecules – biochemical, small-molecule microarray, 635/667 nm fluorescence, artefact control for SMM control-protein annotation, profiling panel (AID 1140).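 Note: score merges 667 nm feature emission with signal to noise over triplicate slides.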 To be noted: WGA-A647 binding, 635 nm fluorescence, higher = more signal.
Experiment [9] concerns the target Luciferin 4-monooxygenase (Photinus pyralis) (UniProt P08659). Kind of experiment: inhibition of purified Photinus pyralis luciferase – biochemical, luminescence, purified enzyme, 2006 set, primary screen (AID 1141).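 Note: cell-free assay with purified firefly luciferase at 100 ng per well in PBS; test concentration not given here.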 The conditions noted are these: purified firefly luciferase, SteadyGlo luminescence, 30 min; higher = more signal, called active from +8 up or from −8 down.

Experiment [10] deals with Wnt5a (protein binding on small-molecule microarray). Nature of the experiment: small molecules binding Wnt5a protein – biophysical, small-molecule microarray, 635/667 nm fluorescence, primary screen (AID 1142).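 Note: fluorescence read at 667 nm with signal to noise per printed feature.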 The conditions noted are these: 635 nm fluorescence, higher = more signal.
A short description of experiment [11]: ATP-based viability of Huh7 replicon cells – cell-based, CellTiter-Glo luminescence, basal, 48 h, cytotoxicity control for HCV replication inhibitor project, primary screen (AID 1143).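 Note: Huh7 hepatoma cells carrying a hepatitis C replication reporter with no stimulus; test concentration not given here.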 To be noted: higher = more signal, called active from +8 up or from −8 down. For orientation: A replicon is a self-replicating genome or part of one, used to study replication in cells.

The nature of experiment [12]: Pseudomonas biofilm growth suppression – PAO1 strain, BacTiter-Glo luminescence, LB-PBS, primary screen (AID 1144). The conditions noted are these: P. aeruginosa PAO1 biofilm, 12 h, higher = more signal.
The nature of experiment [13]: basal CRE-LacZ reporter activity in PC12 – cell-based, unstimulated, primary screen (AID 1145). The conditions noted are these: no forskolin, luminescence, 4.5 h, higher = more signal, called active from +8 up or from −8 down.
Experiment [14] can be described thus: forskolin-driven CRE-LacZ activity in PC12 – cell-based, CRE-LacZ reporter, forskolin-stimulated, primary screen (AID 1146).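 Note: PC12 cells with 6xCRE LacZ reporter stimulated by forskolin 10 µM; beta-galactosidase reporter signal reflecting CREB driven transcription.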 The conditions noted are these: luminescence, 4.5 h, higher = more signal, called active from +8 up or from −8 down.
For experiment [15], the target named is Streptavidin (Streptomyces avidinii) (UniProt P22629). Kind of experiment: compounds binding control protein streptavidin – biophysical, small-molecule microarray, 635/667 nm fluorescence, artefact control for SMM compound annotation, primary screen (AID 1147).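 Note: signal reflects streptavidin binding to arrayed compounds as a control protein.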 The conditions noted are these: higher = more signal.
Experiment [16] in a line: probe aInhba binding on compound microarray – biochemical, small-molecule microarray, 635/667 nm fluorescence, primary screen (AID 1148).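 Note: score merges 667nm spot fluorescence with signal-to-noise for antibody binding to printed compounds.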 The conditions noted are these: higher = more signal.
The target of experiment [17] is Torsin-1A (Homo sapiens) (UniProt O14656). Nature of the experiment: TOR1A wild-type binding on microarray – cell lysate, small-molecule microarray, lysate, 635/667 nm, primary screen (AID 1149). To be noted: COS7 hTOR1A-WT lysate, 635 nm fluorescence, higher = more signal.
Experiment [18] shares this target. Nature of the experiment: torsin A mutant lysate binding on microarrays – cell lysate, small-molecule microarray, COS7 lysate, 635/667 nm fluorescence, primary screen (AID 1150).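 Note: score pools 667 nm emission and signal to noise measuring lysate protein binding.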 To be noted: COS7 hTOR1A mutant lysate, 635 nm fluorescence, higher = more signal.
For experiment [19], the system named is Sonic hedgehog protein (Shh). Kind of experiment: Sonic hedgehog microarray binding compounds – biochemical, small-molecule microarray, 635/667 nm fluorescence, primary screen (AID 1151).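 Note: Shh protein binding to compounds spotted on small-molecule microarray slides; score combines spot fluorescence intensity with signal-to-noise across triplicate slides.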 To be noted: 635 nm fluorescence, higher = more signal.

Follistatin (Homo sapiens), sequence (P19883 whole entry, looked up): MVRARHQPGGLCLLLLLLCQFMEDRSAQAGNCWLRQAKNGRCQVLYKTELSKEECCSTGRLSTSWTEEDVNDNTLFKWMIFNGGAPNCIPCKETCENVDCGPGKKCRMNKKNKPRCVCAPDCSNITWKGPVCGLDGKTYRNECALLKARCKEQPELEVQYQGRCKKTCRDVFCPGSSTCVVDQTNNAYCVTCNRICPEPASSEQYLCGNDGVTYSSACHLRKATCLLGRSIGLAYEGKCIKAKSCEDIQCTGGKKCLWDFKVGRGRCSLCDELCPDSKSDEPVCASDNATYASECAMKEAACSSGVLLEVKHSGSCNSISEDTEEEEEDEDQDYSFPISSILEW
Torsin-1A (Homo sapiens), sequence (O14656 whole entry, looked up): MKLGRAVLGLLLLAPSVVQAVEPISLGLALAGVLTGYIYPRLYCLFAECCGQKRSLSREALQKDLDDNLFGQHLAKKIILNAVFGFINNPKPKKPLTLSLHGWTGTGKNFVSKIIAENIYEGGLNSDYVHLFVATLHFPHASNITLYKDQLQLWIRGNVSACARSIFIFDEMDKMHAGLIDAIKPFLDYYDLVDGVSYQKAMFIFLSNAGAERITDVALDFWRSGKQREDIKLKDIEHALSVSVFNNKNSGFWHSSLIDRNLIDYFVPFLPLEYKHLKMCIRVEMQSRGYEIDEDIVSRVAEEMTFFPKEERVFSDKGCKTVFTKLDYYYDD
Luciferin 4-monooxygenase (Photinus pyralis), sequence (P08659 whole entry, looked up): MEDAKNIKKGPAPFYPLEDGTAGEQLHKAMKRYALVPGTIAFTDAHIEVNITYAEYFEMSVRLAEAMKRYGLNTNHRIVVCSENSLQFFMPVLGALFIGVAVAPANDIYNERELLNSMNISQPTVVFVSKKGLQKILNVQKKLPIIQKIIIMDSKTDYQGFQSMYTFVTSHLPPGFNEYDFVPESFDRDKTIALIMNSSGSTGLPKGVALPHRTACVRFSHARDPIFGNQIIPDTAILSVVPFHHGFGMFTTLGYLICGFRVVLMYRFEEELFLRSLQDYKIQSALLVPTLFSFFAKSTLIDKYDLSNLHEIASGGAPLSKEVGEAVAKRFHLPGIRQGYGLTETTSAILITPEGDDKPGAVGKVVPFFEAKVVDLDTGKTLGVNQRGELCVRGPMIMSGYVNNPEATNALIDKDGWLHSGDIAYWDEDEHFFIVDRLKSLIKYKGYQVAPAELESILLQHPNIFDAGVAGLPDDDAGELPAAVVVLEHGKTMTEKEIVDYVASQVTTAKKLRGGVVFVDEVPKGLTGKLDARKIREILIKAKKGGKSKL
Focal adhesion kinase 1 (Homo sapiens), sequence (Q05397 whole entry, looked up): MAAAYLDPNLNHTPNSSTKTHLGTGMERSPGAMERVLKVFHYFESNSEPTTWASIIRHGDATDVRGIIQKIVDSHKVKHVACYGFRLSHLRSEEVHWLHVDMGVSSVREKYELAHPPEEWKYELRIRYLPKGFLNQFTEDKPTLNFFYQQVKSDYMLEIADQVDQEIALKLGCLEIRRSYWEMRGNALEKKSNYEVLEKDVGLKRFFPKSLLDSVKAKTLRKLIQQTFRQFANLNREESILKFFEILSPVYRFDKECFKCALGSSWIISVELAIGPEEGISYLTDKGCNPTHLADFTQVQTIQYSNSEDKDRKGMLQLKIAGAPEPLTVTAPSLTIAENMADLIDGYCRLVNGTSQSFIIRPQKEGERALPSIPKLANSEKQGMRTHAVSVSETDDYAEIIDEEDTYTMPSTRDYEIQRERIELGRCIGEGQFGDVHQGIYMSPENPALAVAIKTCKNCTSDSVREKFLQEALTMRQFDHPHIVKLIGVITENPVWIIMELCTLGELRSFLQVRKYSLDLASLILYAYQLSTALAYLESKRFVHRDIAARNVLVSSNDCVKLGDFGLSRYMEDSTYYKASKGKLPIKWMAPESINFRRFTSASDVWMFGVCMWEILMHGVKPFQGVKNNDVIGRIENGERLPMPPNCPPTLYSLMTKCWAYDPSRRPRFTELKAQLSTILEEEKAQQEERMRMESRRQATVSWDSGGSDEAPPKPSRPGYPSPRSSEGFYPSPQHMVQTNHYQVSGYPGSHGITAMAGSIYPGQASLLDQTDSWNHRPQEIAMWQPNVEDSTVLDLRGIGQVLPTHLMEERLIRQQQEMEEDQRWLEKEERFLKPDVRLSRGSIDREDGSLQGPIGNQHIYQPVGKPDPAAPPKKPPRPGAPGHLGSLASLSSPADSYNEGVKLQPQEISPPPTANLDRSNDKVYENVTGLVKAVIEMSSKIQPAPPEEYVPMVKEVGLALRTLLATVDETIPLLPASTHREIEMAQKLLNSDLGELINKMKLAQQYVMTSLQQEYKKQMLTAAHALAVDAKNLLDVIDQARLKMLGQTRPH
Streptavidin (Streptomyces avidinii), sequence (P22629 whole entry, looked up): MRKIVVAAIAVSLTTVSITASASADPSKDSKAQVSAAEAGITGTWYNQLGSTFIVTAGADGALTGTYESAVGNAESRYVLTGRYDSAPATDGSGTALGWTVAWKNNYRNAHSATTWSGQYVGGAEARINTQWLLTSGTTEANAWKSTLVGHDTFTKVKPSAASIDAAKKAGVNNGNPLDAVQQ
Fibroblast growth factor 2 (Homo sapiens), sequence (P09038 whole entry, looked up): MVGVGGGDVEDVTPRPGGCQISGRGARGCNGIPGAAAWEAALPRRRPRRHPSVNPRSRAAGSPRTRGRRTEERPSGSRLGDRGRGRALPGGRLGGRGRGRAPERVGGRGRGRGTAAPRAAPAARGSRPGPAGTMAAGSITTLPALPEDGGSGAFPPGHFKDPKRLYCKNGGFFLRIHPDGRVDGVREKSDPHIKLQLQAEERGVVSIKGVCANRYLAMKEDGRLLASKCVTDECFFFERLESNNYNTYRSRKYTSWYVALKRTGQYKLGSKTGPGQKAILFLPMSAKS

Consider `C=CCN1C(=O)[C@@]2(O[C@@H](CCn3cc([C@H](O)c4ccccc4)nn3)[C@H]([Si](C)(C)c3ccc(OC)cc3)[C@H]2C)c2ccccc21`, for which the composite z-score in experiment [1] was determined as 0.351; in [2], 1.14; in experiment [3], 0.287; in experiment [4], 0.371; in experiment [5] it was 1.18; in [6], 0.761. Also, the composite z-score in the experiment on Lefty1 was 1.2; in experiment [8], 0.875; in experiment [10] it was 0.351; in experiment [15], -0.0664; in [16], 0.134; with Torsin-1A (Homo sapiens) [17], -0.0628. Further, the composite z-score with Torsin-1A (Homo sapiens) [18] is -0.168; in [19] it was 1.7. For the same compound, the z-score is 0.493 in experiment [7]; 0.586 (inactive) in experiment [9]; -3.85 (inactive) in [11]; 0.0526 (inactive) in experiment [12]; 3.9 (inactive) in experiment [13]; -0.448 (inactive) in [14].
Turning to `COC(=O)[C@@]1(Cc2ccc(OC)cc2)[C@H]2c3cc(C(=O)N(C)C)n(CCc4c[nH]c5ccc(O)cc45)c3C[C@H]2CN1C(=O)c1ccccc1`, the composite z-score is 0.548 in [1]; 1.21 in experiment [2]; 1.36 in [3]; 0.979 in experiment [4]; 1.01 in [5]; -0.218 in [6]. The composite z-score in the experiment on Lefty1 was -0.737; in experiment [8] it was 1.28; in experiment [10], 0.292; in [15] it was 1.65; in experiment [16], 0.765; with Torsin-1A (Homo sapiens) [17] it was 0.0612. Further, the composite z-score with Torsin-1A (Homo sapiens) [18] is 0.263; in [19], -0.428. The z-score in experiment [7] was 0.74; in [9], 1.18 (inactive); in experiment [11], -2.69 (inactive); in experiment [12], 0.255 (inactive); in [13], 0.383 (inactive); in experiment [14], -0.292 (inactive).
As to `CN(C)CCCN1C(=O)[C@@]2(c3ccc([N+](=O)[O-])cc3)CC(=O)N(CC34CC5CC(CC(C5)C3)C4)[C@@H]2c2ccc(CO)cc21`, the composite z-score in [1] is 1.98; in experiment [2], -0.0813; in experiment [3] it was -0.117; in experiment [4], 0.926; in [5], 0.203; in experiment [6] it was -0.112. In addition, the composite z-score with Lefty1 is 0.13; in experiment [8], 0.354; in experiment [10] it was -0.199; in experiment [15] it was -0.472; in experiment [16], -0.0963; with Torsin-1A (Homo sapiens) [17], -0.524. The results for the composite z-score (with Torsin-1A (Homo sapiens) [18]; in experiment [19]) were -0.17 and 0.0109, respectively. In addition, the z-score in experiment [7] was 1.72; in [9] it was -0.701 (inactive); in [11] it was 0.278 (inactive); in experiment [12], 0.878 (inactive); in experiment [13] it was -0.0259 (inactive); in [14] it was -0.598 (inactive).
Turning to `COCCCNC(=O)[C@]1(CCC(=O)OC(C)(C)C)N=C(c2ccc(OCCCO)cc2)O[C@@H]1c1ccccc1`, the composite z-score is 3.52 in [1]; 1.26 in [2]; 0.807 in [3]; 0.272 in experiment [4]; 1.21 in experiment [5]; -0.0959 in experiment [6]. The composite z-score in the experiment with Lefty1 is -0.989; in experiment [8] it was 1.12; in experiment [10], 0.163; in experiment [15], 0.172; in experiment [16] it was 0.346; with Torsin-1A (Homo sapiens) [17], 1.11. In addition, the composite z-score was 2.06 with Torsin-1A (Homo sapiens) [18] and -1.52 in experiment [19]. The z-score in experiment [7] was 0.229; in experiment [9], -0.127 (inactive); in experiment [11], 0.11 (inactive); in experiment [12], 1.2 (inactive); in experiment [13], 0.699 (inactive); in experiment [14] it was -0.625 (inactive).
As for `CN(C)CCCNC(=O)[C@@H]1c2ccccc2C(=O)N(CC23CC4CC(CC(C4)C2)C3)[C@H]1c1ccc(CO)cc1`, the composite z-score in [1] worked out at 2.44; in [2], 1.27; in experiment [3], 0.0169; in [4], 0.954; in [5], 1.21; in experiment [6], 0.788. Also, the composite z-score with Lefty1 was found to be 1.26; in experiment [8], 0.665; in experiment [10] it was 0.528; in experiment [15] it was 1.12; in experiment [16], 0.016; with Torsin-1A (Homo sapiens) [17], 0.954. Besides, the figures for the composite z-score (in the experiment with Torsin-1A (Homo sapiens) [18]; in experiment [19]) were 0.808 and 1.5, respectively. For the same compound, the z-score is 1.36 in experiment [7]; 0.717 (inactive) in experiment [9]; -4.72 (inactive) in [11]; -0.465 (inactive) in experiment [12]; -0.322 (inactive) in experiment [13]; -0.0221 (inactive) in experiment [14].
